Results filed as inconclusive are left out. Calls of active or inactive are those of the source. Unless noted, the call rests on the fitted dose curve; in most records, active means well fitted cell-killing curve with a large enough effect; inconclusive means small, poorly fitted or top-dose-only effect; inactive means flat fitted curve, though single readings scatter.
How the values were obtained:
[1] = Cell Viability - LYMP2-021 (AID 974);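 further: compound exposure lasts 24 hours at 37 °C; nearly all actives have a fitted effect of over 55% in size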
How it was run: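 Human lymphoblastoid LYMP2-021 cells, 2500/well in complete medium, treated 24 hours at 37 C. Intracellular ATP by CellTiter-Glo luminescence (30 min, RT); AC50 from Hill fits of concentration-response.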

[2] = Cell Viability - LYMP2-023 (AID 975);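 further: cellular ATP measured by luciferase luminescence as viability proxy; series mostly up to about 92 µM; nearly all actives have a fitted effect of over 55% in size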
How it was run: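 LYMP2-023 human lymphoblastoid cells, 2500/well, preincubated 5 hr at 37 C, then compound-treated 24 hr at 37 C in complete medium. CellTiter-Glo luminescence (ATP) after 30 min at room temperature; AC50 from Hill-equation fits; tetraoctylammonium bromide positive control.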

[3] = Cell Viability - LYMP2-025 (AID 976); further: series mostly up to about 92 µM
How it was run: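 Human lymphoblastoid LYMP2-025 cells, 2500/well, exposed 24 h at 37 C in complete medium in 1536-well qHTS. Viability as cellular ATP by CellTiter-Glo luminescence; AC50 from Hill fits of concentration-response data.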

[4] = Cell Viability - LYMP2-002 (AID 977); further: series mostly up to about 92 µM
How it was run: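 Luminescent ATP readout (CellTiter-Glo, 30 min room temperature) after 24 h compound exposure at 37 C of a human lymphoblastoid line, 2500 cells/well. AC50 values derived by standard Hill fitting of qHTS concentration-response data.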

[5] = Cell Viability - LYMP2-006 (AID 978); further: series mostly up to about 92 µM; nearly all actives have a fitted effect of over 60% in size
How it was run: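 Concentration-dependent loss of intracellular ATP in a human lymphoblastoid line after 24 hr treatment at 37 C was measured by CellTiter-Glo luminescence, with AC50 values obtained from standard Hill-equation modelling.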

[6] = Cell Viability - LYMP2-007 (AID 979);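 further: cells exposed to compound for 24 h before reading; nearly all actives have a fitted effect of over 60% in size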
How it was run: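 Human lymphoblastoid LYMP2-007 cells (2500/well) preincubated 5 h at 37 C, then treated 24 h at 37 C in complete medium. Viability by CellTiter-Glo ATP luminescence after 30 min at room temperature; AC50 from Hill fits.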

[7] = Cell Viability - LYMP2-008 (AID 980); further: nearly all actives have a fitted effect of over 60% in size
How it was run: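 LYMP2-008 lymphoblastoid cells (2500/well) plated 5 h, then treated 24 h at 37 C in complete medium. Viability read as intracellular ATP by CellTiter-Glo luminescence after 30 min at room temperature; AC50 from Hill fits.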

[8] = Cell Viability - LYMP2-010 (AID 981); further: nearly all actives have a fitted effect of over 55% in size
How it was run: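 Human lymphoblastoid LYMP2-010 cells (2500/well) treated 24 h at 37 C in complete medium; viability read as intracellular ATP by CellTiter-Glo luminescence. AC50 from Hill fits of concentration-response data; tetraoctylammonium bromide positive control.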

[9] = Cell Viability - LYMP2-012 (AID 982);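 further: cellular ATP by luciferase luminescence where a drop means cytotoxicity; cells exposed to compound for one day before reading; nearly all actives have a fitted effect of over 55% in size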
[10] = Cell Viability - LYMP2-014 (AID 983); further: series mostly up to about 92 µM; nearly all actives have a fitted effect of over 50% in size
How it was run: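 LYMP2-014 human lymphoblastoid cells, 2500/well, treated 24 h at 37 C in complete medium; viability by CellTiter-Glo ATP luminescence after 30 min at room temperature. AC50 from Hill fits of qHTS concentration-response; tetraoctylammonium bromide positive control.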

[11] = Cell Viability - LYMP2-016 (AID 984); further: nearly all actives have a fitted effect of over 55% in size
How it was run: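 Acute toxicity in a Coriell human lymphoblastoid line is scored as loss of intracellular ATP over 24 h of treatment in complete medium. CellTiter-Glo signal is fitted across concentrations with the Hill equation to give AC50.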

[12] = Cell Viability - LYMP2-018 (AID 985);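 further: compound exposure lasted 24 hr at 37 °C; nearly all actives have a fitted effect of over 50% in size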
How it was run: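 Human lymphoblastoid LYMP2-018 cells, 2500/well, settled 5 hr at 37 C then exposed to compound 24 hr at 37 C; intracellular ATP measured by CellTiter-Glo luminescence. AC50 from Hill-equation concentration-response fits.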

[13] = Cell Viability - LYMP2-020 (AID 986)
How it was run: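 Human lymphoblastoid LYMP2-020 cells (2500/well) preincubated 5 h at 37 C, then treated 24 h at 37 C. Viability measured as intracellular ATP by CellTiter-Glo luminescence after 30 min at room temperature; AC50 from Hill fits.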

[14] = Cell Viability - LYMP2-022 (AID 987); further: nearly all actives have a fitted effect of over 55% in size
How it was run: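 LYMP2-022 lymphoblastoid cells (2500/well, complete medium) were treated with compounds for 24 hours at 37 C; intracellular ATP was then read by CellTiter-Glo luminescence after 30 min at room temperature. AC50 values were derived from Hill-equation fits.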

[15] = Cell Viability - LYMP2-024 (AID 988); further: nearly all actives have a fitted effect of over 60% in size
How it was run: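 Human lymphoblastoid LYMP2-024 cells (2500/well) rested 5 hr, then treated with compound for 24 hr at 37 C in complete medium. Viability was measured as intracellular ATP by CellTiter-Glo luminescence. AC50 values came from Hill-equation fits.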

[16] = Cell Viability - LYMP2-026 (AID 989); further: nearly all actives have a fitted effect of over 50% in size
How it was run: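 Human lymphoblastoid LYMP2-026 cells, 2500/well, exposed to compound 24 h at 37 C in complete medium. Viability as intracellular ATP by CellTiter-Glo luminescence; AC50 from Hill fits of qHTS concentration-response.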

[17] = Cell Viability - LYMP1-002 - Assay at 24 hr (AID 993)
How it was run: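 Human lymphoblastoid LYMP1-002 cells (2500/well) treated 24 h at 37 °C; viability as intracellular ATP by CellTiter-Glo luminescence. Tetraoctylammonium bromide as positive control; AC50 from Hill-equation fits of qHTS concentration-response.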

[18] = Cell Viability - LYMP1-002 - Assay at 40 hr (AID 994); further: nearly all actives have a fitted effect of over 60% in size
How it was run: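 LYMP1-002 human lymphoblastoid cells (2500/well, complete medium) were treated with compounds for 40 hr at 37 C. Intracellular ATP was measured by CellTiter-Glo luminescence, and AC50 values came from Hill-equation fits of concentration-response data; tetraoctylammonium bromide was the positive control.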

[19] = molecular target: Estrogen receptor (Homo sapiens) (UniProt P03372); assay: qHTS assay for small molecule antagonists of estrogen receptor alpha signaling (AID 588513; active means well fitted curve in the direction sought with a large enough effect in the signal ratio, with a control signal flat, not every such curve was filed as active; the % refers to the signal ratio)
Sequence of Estrogen receptor (Homo sapiens) (P03372 whole entry, looked up): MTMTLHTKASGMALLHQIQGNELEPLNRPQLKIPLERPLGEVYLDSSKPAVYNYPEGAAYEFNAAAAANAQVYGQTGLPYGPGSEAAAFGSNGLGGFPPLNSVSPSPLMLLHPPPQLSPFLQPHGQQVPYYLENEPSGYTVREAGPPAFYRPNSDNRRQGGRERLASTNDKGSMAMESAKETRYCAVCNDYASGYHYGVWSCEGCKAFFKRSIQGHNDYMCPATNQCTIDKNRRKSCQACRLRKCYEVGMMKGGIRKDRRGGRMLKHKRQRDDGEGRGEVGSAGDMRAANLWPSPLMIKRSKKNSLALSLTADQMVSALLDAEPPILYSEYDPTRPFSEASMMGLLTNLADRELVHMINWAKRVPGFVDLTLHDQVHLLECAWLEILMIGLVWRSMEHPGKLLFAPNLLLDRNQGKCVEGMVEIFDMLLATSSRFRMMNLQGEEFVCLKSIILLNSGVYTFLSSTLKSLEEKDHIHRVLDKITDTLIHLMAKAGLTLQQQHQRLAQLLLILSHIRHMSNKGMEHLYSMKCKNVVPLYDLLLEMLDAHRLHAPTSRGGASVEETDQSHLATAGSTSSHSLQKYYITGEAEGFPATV
How it was run: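 Cells were plated at 5000/well and incubated 4 h at 37 C. Compounds were added as 1:2 dilution series, duplicates. 17-beta-estradiol (0.5nM final) was added for 18 h before CCF4 detection.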

[20] = molecular target: Estrogen receptor (Homo sapiens) (UniProt P03372); assay: qHTS assay for small molecule agonists of estrogen receptor alpha signaling (AID 588514; calls by dose curve; further: nearly all actives have a fitted effect of over 70% in size)
How it was run: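 ER-alpha-UAS-bla GripTite HEK293 cells, 5000/well in 2% charcoal/dextran-stripped FBS medium, treated with compound titrations 18 h at 37 C. CCF4 beta-lactamase read by fluorescence after 2 h RT; normalised to 20 nM 17-beta-estradiol (100%) and DMSO (0%), Hill fit for EC50 and efficacy.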

[21] = molecular target: Androgen receptor (Homo sapiens) (UniProt P10275); assay: qHTS assay for small molecule antagonists of androgen receptor signaling (AID 588516; active means well fitted curve in the direction sought with a large enough effect in the signal ratio, with a control signal flat, not every such curve was filed as active; the % refers to the signal ratio)
Sequence of Androgen receptor (Homo sapiens) (P10275 whole entry, looked up): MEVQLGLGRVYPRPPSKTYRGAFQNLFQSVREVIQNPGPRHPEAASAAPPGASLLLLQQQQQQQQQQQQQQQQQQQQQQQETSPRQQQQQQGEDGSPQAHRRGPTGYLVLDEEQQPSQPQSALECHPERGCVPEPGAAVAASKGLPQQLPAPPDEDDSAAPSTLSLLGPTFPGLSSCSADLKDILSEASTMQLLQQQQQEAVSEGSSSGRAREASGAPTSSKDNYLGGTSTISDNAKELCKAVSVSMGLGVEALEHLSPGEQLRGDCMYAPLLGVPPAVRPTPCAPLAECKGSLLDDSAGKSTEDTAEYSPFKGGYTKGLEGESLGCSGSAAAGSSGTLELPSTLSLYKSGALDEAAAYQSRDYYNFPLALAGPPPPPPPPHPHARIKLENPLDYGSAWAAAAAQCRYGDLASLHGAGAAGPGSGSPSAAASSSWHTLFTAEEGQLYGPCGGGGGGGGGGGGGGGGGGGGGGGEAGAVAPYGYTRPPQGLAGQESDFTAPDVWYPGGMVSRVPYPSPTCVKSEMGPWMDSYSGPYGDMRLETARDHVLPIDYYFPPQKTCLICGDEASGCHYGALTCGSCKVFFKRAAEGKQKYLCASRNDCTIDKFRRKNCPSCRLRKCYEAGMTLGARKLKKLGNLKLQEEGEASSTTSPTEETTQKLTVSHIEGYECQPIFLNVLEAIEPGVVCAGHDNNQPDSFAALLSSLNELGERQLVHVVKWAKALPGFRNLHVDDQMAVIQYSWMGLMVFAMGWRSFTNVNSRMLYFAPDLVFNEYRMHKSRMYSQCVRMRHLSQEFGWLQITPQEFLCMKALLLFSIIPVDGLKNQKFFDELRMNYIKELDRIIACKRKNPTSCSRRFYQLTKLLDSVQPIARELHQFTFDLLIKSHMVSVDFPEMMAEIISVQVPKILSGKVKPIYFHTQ
How it was run: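 Antagonist-mode qHTS: inhibition of R1881 (10 nM)-driven beta-lactamase expression in GripTite HEK 293 cells is measured after 16 h; values are Hill-derived IC50s normalized between R1881 and DMSO wells.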

Measured: Potency

Clc1cccc(C(Cl)(Cl)Cl)n1
inactive: all assays above

— PubChem BioAssay (NCATS)
